± gives the standard deviation of the averaged measurements.
What follows are molecules tested on ipsdienol A-neuron OSN class (assay: net action potential response of A-neuron (blank-subtracted) (spikes/s (Hz)); higher = stronger excitation). Settings: 10 µg on filter paper; neuron: A neuron (large spike amplitude).
Protocol: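 Single sensillum recordings from antennal olfactory sensilla of live adult Ips typographus. Each compound was 10 µg in paraffin oil on filter paper, delivered as a 0.5 s puff. Net response = spikes in the first 0.5 s of response minus the 0.5 s pre-stimulus count, doubled to give Hz, with blank response subtracted. Values are for the large-spike A-neuron class of each of seven sensillum types that co-house the lanierone B-neuron; N = 1-4 sensilla, averaged.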

| SMILES | net action potential response |
| --- | --- |
| Cc1ccccc1 [Toluene] | -1.33 ± 5 |
| O=Cc1ccccc1 [Benzaldehyde] | 2 ± 4 |
| C=CCc1ccc(OC)cc1 [Estragole] | 2.67 ± 1.1 |
